Positions count from the first letter of the chain named.

Holding throughout (assay): yeast three-hybrid, YBZ-1, SC-Leu-His + 0.5 mM 3-AT, 4 days
What all share (conditions): tags: N-Gal4 AD-HA kept; label: inside an RPR1-promoter hybrid RNA with tandem MS2 sites; ssRNA

Experiment [1] has as its target PUM1 PUF domain R4-EPR (Homo sapiens, UniProt Q14671 828-1176, N971E;H972P;Q975R). Summed up: (§1)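 The interaction score is the log change in variant frequency from input to selection. Scores were computed in log2 with a pseudocount of 1 for absent variants, using Illumina sequencing of PCR-amplified repeat regions. The input came from four days on SC-Leu and the selection from four days on SC-Leu-His + 0.5 mM 3-AT. The cells were strain YBZ-1 (LexA–MS2 coat fusion, HIS3 reporter) co-expressing Pumilio-1 PUF domain libraries and matching RNA elements from a centromeric plasmid.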

The target of experiment [2] is T1, PUM1 PUF domain R6-NFC (Homo sapiens, UniProt Q14671 828-1176, Y1044F;Q1047C).
T1 sequence: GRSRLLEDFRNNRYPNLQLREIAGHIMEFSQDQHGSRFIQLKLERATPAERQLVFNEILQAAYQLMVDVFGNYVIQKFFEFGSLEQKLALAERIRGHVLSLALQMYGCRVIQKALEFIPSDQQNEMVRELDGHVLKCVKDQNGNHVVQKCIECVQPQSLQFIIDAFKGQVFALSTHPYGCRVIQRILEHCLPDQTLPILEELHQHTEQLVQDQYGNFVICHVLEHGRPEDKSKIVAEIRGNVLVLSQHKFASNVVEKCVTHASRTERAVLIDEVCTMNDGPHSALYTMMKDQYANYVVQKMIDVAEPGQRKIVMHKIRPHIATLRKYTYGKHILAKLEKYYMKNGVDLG
The method in brief: as §1

In experiment [3] the target is T2, PUM1 PUF domain R6-QFR (Homo sapiens, UniProt Q14671 828-1176, N1043Q;Y1044F;Q1047R).
T2 sequence: T1 sequence with N216Q, C220R
The method in brief:
as §1

Experiment [4] concerns the target PUM1 PUF domain R5-RHI (Homo sapiens, UniProt Q14671 828-1176, C1007R;R1008H;Q1011I). The method in brief:
as §1

Experiment [5] has as its target PUM1 PUF domain R8-AFR (Homo sapiens, UniProt Q14671 828-1176, N1122A;Y1123F;Q1126R). Summed up: as §1
The target in experiment [6] is PUM1 PUF domain R8-SWR (Homo sapiens, UniProt Q14671 828-1176, N1122S;Y1123W;Q1126R). The method in brief:
as §1

In experiment [7] the target is PUM1 PUF domain R8-RYL (Homo sapiens, UniProt Q14671 828-1176, N1122R;Q1126L). The method in brief:
as §1

Experiment [8] concerns the target PUM1 PUF domain R5-RAN (Homo sapiens, UniProt Q14671 828-1176, C1007R;R1008A;Q1011N). The method in brief: as §1
The target of experiment [9] is PUM1 PUF domain R3-DWS (Homo sapiens, UniProt Q14671 828-1176, C935D;R936W;Q939S). The method in brief:
as §1

Experiment [10] deals with PUM1 PUF domain R3-LRA (Homo sapiens, UniProt Q14671 828-1176, C935L;Q939A). Summed up:
as §1

Experiment [11] has as its target PUM1 PUF domain R3-NPV (Homo sapiens, UniProt Q14671 828-1176, C935N;R936P;Q939V). The method in brief:
as §1

The target of experiment [12] is PUM1 PUF domain R3-LRR (Homo sapiens, UniProt Q14671 828-1176, C935L;Q939R). The method in brief:
as §1

The target of experiment [13] is PUM1 PUF domain R5-DFP (Homo sapiens, UniProt Q14671 828-1176, C1007D;R1008F;Q1011P). The method in brief: as §1
The target of experiment [14] is PUM1 PUF domain R1-KIR (Homo sapiens, UniProt Q14671 828-1176, S863K;R864I;Q867R). The method in brief:
as §1

The target in experiment [15] is PUM1 PUF domain R1-KGL (Homo sapiens, UniProt Q14671 828-1176, S863K;R864G;Q867L). Summed up: as §1
The target of experiment [16] is PUM1 PUF domain R5-RNR (Homo sapiens, UniProt Q14671 828-1176, C1007R;R1008N;Q1011R). The method in brief:
as §1

The target in experiment [17] is PUM1 PUF domain R5-DKR (Homo sapiens, UniProt Q14671 828-1176, C1007D;R1008K;Q1011R). Summed up:
as §1

The target of experiment [18] is PUM1 PUF domain R5-KGV (Homo sapiens, UniProt Q14671 828-1176, C1007K;R1008G;Q1011V). The method in brief: as §1
Experiment [19] deals with PUM1 PUF domain R3-YSV (Homo sapiens, UniProt Q14671 828-1176, C935Y;R936S;Q939V). Summed up: as §1
Experiment [20] deals with PUM1 PUF domain R5-SGV (Homo sapiens, UniProt Q14671 828-1176, C1007S;R1008G;Q1011V). The method in brief: as §1
Sequence of PUM1 PUF domain R5-SGV (Q14671 828-1176 C1007S/R1008G/Q1011V): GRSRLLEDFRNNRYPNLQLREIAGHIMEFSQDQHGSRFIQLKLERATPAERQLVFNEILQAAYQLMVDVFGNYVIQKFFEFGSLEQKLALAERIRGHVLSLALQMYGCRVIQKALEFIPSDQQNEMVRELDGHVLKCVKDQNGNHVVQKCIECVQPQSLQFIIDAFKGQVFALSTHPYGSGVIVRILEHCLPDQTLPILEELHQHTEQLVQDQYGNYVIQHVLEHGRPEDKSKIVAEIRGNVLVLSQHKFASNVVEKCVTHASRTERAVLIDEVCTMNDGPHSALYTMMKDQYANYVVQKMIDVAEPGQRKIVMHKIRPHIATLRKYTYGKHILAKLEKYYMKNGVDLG

Sequence of PUM1 PUF domain R4-EPR (Q14671 828-1176 N971E/H972P/Q975R): as the sequence (Q14671 828-1176 C1007S/R1008G/Q1011V) above, with N144E, H145P, Q148R, S180C, G181R, V184Q counted along it
Sequence of PUM1 PUF domain R5-RAN (Q14671 828-1176 C1007R/R1008A/Q1011N): as the sequence (Q14671 828-1176 C1007S/R1008G/Q1011V) above, with S180R, G181A, V184N counted along it
Sequence of PUM1 PUF domain R3-LRR (Q14671 828-1176 C935L/Q939R): as the sequence (Q14671 828-1176 C1007S/R1008G/Q1011V) above, with C108L, Q112R, S180C, G181R, V184Q counted along it
Sequence of PUM1 PUF domain R1-KGL (Q14671 828-1176 S863K/R864G/Q867L): as the sequence (Q14671 828-1176 C1007S/R1008G/Q1011V) above, with S36K, R37G, Q40L, S180C, G181R, V184Q counted along it
Sequence of PUM1 PUF domain R5-KGV (Q14671 828-1176 C1007K/R1008G/Q1011V): as the sequence (Q14671 828-1176 C1007S/R1008G/Q1011V) above, with S180K counted along it
Sequence of PUM1 PUF domain R5-DKR (Q14671 828-1176 C1007D/R1008K/Q1011R): as the sequence (Q14671 828-1176 C1007S/R1008G/Q1011V) above, with S180D, G181K, V184R counted along it
Sequence of PUM1 PUF domain R3-DWS (Q14671 828-1176 C935D/R936W/Q939S): as the sequence (Q14671 828-1176 C1007S/R1008G/Q1011V) above, with C108D, R109W, Q112S, S180C, G181R, V184Q counted along it
Sequence of PUM1 PUF domain R5-DFP (Q14671 828-1176 C1007D/R1008F/Q1011P): as the sequence (Q14671 828-1176 C1007S/R1008G/Q1011V) above, with S180D, G181F, V184P counted along it
Sequence of PUM1 PUF domain R3-YSV (Q14671 828-1176 C935Y/R936S/Q939V): as the sequence (Q14671 828-1176 C1007S/R1008G/Q1011V) above, with C108Y, R109S, Q112V, S180C, G181R, V184Q counted along it

On to “GGCUAGAACUAGUGGAUCCCCCGGCGCCCGGCGGCUCGAGCCCGGGUAAGUGUAUAUAGUCUGCAUGCCGCCGGGCGCCAUGCCUGCAGGUCGACUCUAGAAAACAUG”, for which, in experiment [1], the binding signal was 2.23 log2 enrichment (interaction score).

Take “GGCUAGAACUAGUGGAUCCCCCGGCGCCCGGCGGCUCGAGCCCGGGUAAGUGUAAAUAGUCUGCAUGCCGCCGGGCGCCAUGCCUGCAGGUCGACUCUAGAAAACAUG”: the binding signal is 3.34 log2 enrichment (interaction score) in experiment [2]; 7.93 log2 enrichment (interaction score) in [3]; 3.02 log2 enrichment (interaction score) in experiment [4]; 3.56 log2 enrichment (interaction score) in experiment [5]; 6.3 log2 enrichment (interaction score) in [6]; 5.73 log2 enrichment (interaction score) in experiment [7]. For the same sequence, the binding signal in experiment [8] is 2.14 log2 enrichment (interaction score); in [9], 4.09 log2 enrichment (interaction score); in experiment [1], 4.56 log2 enrichment (interaction score).

Regarding “GGCUAGAACUAGUGGAUCCCCCGGCGCCCGGCGGCUCGAGCCCGGGUAAGCGUAAAUAGUCUGCAUGCCGCCGGGCGCCAUGCCUGCAGGUCGACUCUAGAAAACAUG”, the values for the binding signal in [5], in experiment [6] and in experiment [7] were 3.34 log2 enrichment (interaction score), 5.3 log2 enrichment (interaction score) and 5.95 log2 enrichment (interaction score), respectively.

Regarding “GGCUAGAACUAGUGGAUCCCCCGGCGCCCGGCGGCUCGAGCCCGGGUAAGUGUAAUUAGUCUGCAUGCCGCCGGGCGCCAUGCCUGCAGGUCGACUCUAGAAAACAUG”, the binding signal is 1.5 log2 enrichment (interaction score) in [10], 2.64 log2 enrichment (interaction score) in experiment [11] and 0.21 log2 enrichment (interaction score) in experiment [12].

“GGCUAGAACUAGUGGAUCCCCCGGCGCCCGGCGGCUCGAGCCCGGGUAAGUGCAAAUAGUCUGCAUGCCGCCGGGCGCCAUGCCUGCAGGUCGACUCUAGAAAACAUG”: the binding signal in experiment [3] was 4.65 log2 enrichment (interaction score).

In the case of “GGCUAGAACUAGUGGAUCCCCCGGCGCCCGGCGGCUCGAGCCCGGGUAAGUGUUAAUAGUCUGCAUGCCGCCGGGCGCCAUGCCUGCAGGUCGACUCUAGAAAACAUG”, the results for the binding signal in experiment [4] and in experiment [13] were 5.86 log2 enrichment (interaction score) and 5.24 log2 enrichment (interaction score), respectively.

For “GGCUAGAACUAGUGGAUCCCCCGGCGCCCGGCGGCUCGAGCCCGGGUAAGUGUAAAUCGUCUGCAUGCCGCCGGGCGCCAUGCCUGCAGGUCGACUCUAGAAAACAUG”, the figures for the binding signal in experiment [14] and in [15] were 4.83 log2 enrichment (interaction score) and 3.12 log2 enrichment (interaction score), respectively.

As to “GGCUAGAACUAGUGGAUCCCCCGGCGCCCGGCGGCUCGAGCCCGGGUAAGUGUAAAUGGUCUGCAUGCCGCCGGGCGCCAUGCCUGCAGGUCGACUCUAGAAAACAUG”, in experiment [15], the binding signal was 1.8 log2 enrichment (interaction score).

Turning to “GGCUAGAACUAGUGGAUCCCCCGGCGCCCGGCGGCUCGAGCCCGGGUAAGUGUCAAUAGUCUGCAUGCCGCCGGGCGCCAUGCCUGCAGGUCGACUCUAGAAAACAUG”, the binding signal was 3.17 log2 enrichment (interaction score) in experiment [16]; 4.97 log2 enrichment (interaction score) in experiment [4]; 5.01 log2 enrichment (interaction score) in experiment [17]; 2.21 log2 enrichment (interaction score) in experiment [8]; 4.44 log2 enrichment (interaction score) in experiment [18].

As to “GGCUAGAACUAGUGGAUCCCCCGGCGCCCGGCGGCUCGAGCCCGGGUAAGUGUACAUAGUCUGCAUGCCGCCGGGCGCCAUGCCUGCAGGUCGACUCUAGAAAACAUG”, in [1], the binding signal was 3.74 log2 enrichment (interaction score).

As for “GGCUAGAACUAGUGGAUCCCCCGGCGCCCGGCGGCUCGAGCCCGGGUAAGUGUAAGUAGUCUGCAUGCCGCCGGGCGCCAUGCCUGCAGGUCGACUCUAGAAAACAUG”, the values for the binding signal in experiment [10], in experiment [12] and in experiment [19] were 4.29 log2 enrichment (interaction score), 3.15 log2 enrichment (interaction score) and 2.32 log2 enrichment (interaction score), respectively.

In the case of “GGCUAGAACUAGUGGAUCCCCCGGCGCCCGGCGGCUCGAGCCCGGGUAAGUGUGAAUAGUCUGCAUGCCGCCGGGCGCCAUGCCUGCAGGUCGACUCUAGAAAACAUG”, the binding signal in [20] is 2.69 log2 enrichment (interaction score).

The values are drawn from paper PMC8384837, “Expanding the binding specificity for RNA recognition by a PUF domain”.
